Experimental data published in PubChem BioAssay AID1026 (Columbia University Molecular Screening Center, 2008).
Activity calls are given as the source filed them. How the calls were made is not given here.

What follows are molecules tested against Bifunctional epoxide hydrolase 2 (Homo sapiens) (UniProt P34913) (assay: sEH inhibitor concentration-response potency, dose response, biochemical, human sEH, fluorescence, Infinite200 (AID 1026)). Conditions: recombinant human sEH, fluorogenic substrate, at 0.2 µM, stronger effect = higher value.
Chain of Bifunctional epoxide hydrolase 2 (Homo sapiens) (P34913 whole entry, looked up): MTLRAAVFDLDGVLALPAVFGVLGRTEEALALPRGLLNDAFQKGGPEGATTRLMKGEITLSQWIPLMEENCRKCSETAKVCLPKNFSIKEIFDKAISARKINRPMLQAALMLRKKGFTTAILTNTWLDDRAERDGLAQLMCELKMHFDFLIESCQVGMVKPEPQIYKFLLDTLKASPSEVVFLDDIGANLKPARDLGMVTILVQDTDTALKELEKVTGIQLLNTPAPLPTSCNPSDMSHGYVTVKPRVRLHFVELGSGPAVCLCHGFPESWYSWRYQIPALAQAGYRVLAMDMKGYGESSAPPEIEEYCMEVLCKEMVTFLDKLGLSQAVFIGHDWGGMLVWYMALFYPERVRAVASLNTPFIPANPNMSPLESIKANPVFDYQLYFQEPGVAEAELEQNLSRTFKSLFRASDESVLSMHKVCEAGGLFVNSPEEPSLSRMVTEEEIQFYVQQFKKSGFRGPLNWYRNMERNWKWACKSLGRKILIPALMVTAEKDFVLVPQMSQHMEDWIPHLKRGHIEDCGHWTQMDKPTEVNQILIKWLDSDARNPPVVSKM

inhibition, inactive:
O=C(NC1CCCCC1)NC1CC2CCC(C1)N2Cc1nnnn1Cc1ccc2c(c1)OCO2 (stereo not given) 74.2%
O=C(NCCSCc1ccco1)Nc1cccc(Cl)c1 46.2%
COc1ccc(-c2nc3cc(NC(=O)Cc4ccc(OC)c(OC)c4)ccc3o2)cc1 52.1%
CC1CCCC(NC(=O)Nc2cccs2)C1C (stereo not given) 49.2%
CCOc1ccc(NC(=O)Nc2ccc(N(C)C(C)=O)cc2)cc1 54.1%
O=C(NCCC1=CCCCC1)C1CCN(c2nc3ccccc3o2)CC1 45.6%
CC(C)(C)c1cnnn1-c1ccc(NC(=O)c2ccc3c(c2)OCO3)cc1 68.6%
Cc1oc(-c2ccccc2F)nc1CN1CCC(C(=O)NC2CCCCCCC2)CC1 63.1%
O=C(c1ccc2c(=O)n(Cc3ccc4c(c3)OCO4)c(=S)[nH]c2c1)N1CCCCC1 47.4%
CCCCCC(=O)Nc1ccc2oc(-c3ccncc3)nc2c1 31.2%
CCC(=O)N1CCc2cc(S(=O)(=O)CCC(=O)NCCC3=CCCCC3)ccc21 40%
O=C(Nc1ccc2c(c1)OCCO2)NC1CCCCC1 52.7%
CS(=O)(=O)N(Cc1ccc(C(=O)NCCSCc2ccco2)cc1)c1ccccc1 53.6%
COCCNC(=O)CN1CCC(NC(=O)Nc2ccc(C(F)(F)F)cc2)CC1 54.7%
CCCCOc1cccc(/C=N/NC(=O)c2csc(C)c2C)c1 60.7%
COc1ccc(/C=N/NC(=O)c2ccc(COc3ccccc3Cl)o2)cc1 55.4%
O=C(NCCC1=CCCCC1)NC1CCCCC1 70.5%
CCCCNC(=O)CSc1nc2ccc(NC(=O)CSc3nnc(COc4ccccc4C)n3C)cc2s1 58.5%
CCOC(=O)CSc1nc2ccccc2c(=O)n1CC1CCC(C(=O)NCc2ccco2)CC1 (stereo not given) 45.6%
O=C(CCCCCn1c(=S)[nH]c2ccccc2c1=O)NCc1ccc2c(c1)OCO2 59.3%
CCC(C)NC(=O)Nc1ccc2c(c1)N(C)C(=O)c1ccccc1S2 (stereo not given) 59.7%
Cc1ccc(N(CC(=O)NC2CCCCC2)C(=O)c2ccc(C)s2)cc1 43.7%
C/C(=N\NC(=O)Cc1cccn1C)c1cccc2ccccc12 40.4%
Cc1cc2cc(CNC(=O)NC3CCCCC3)ccc2[nH]1 60%
CSc1cccc(NC(=O)Nc2ccc(Cl)cc2)c1 59.3%
O=C(NCc1ccc2c(c1)OCO2)C1CCN(Cc2cnn(-c3ccccc3)c2-n2cccc2)CC1 57.2%
CC(NC(=O)NC12CC3CC(CC(C3)C1)C2)C1CCCO1 (stereo not given) 71.5%
COc1ccc(CCN2C(=O)C3C4CC(C5C(C(=O)N/N=C\c6ccc(Cl)cc6)=NOC45)C3C2=O)cc1OC (stereo not given) 67.1%
CC(C)(C)n1nnnc1CN1CCC(NC(=O)NC2CCCCC2)CC1 70.3%
O=C(NCc1ccc2c(c1)OCO2)C1CCN(c2ccc(S(=O)(=O)N3CCCC3)cc2)CC1 52.2%
O=C(NCCC1=CCCCC1)C1CCCN(c2nc3ccccc3o2)C1 (stereo not given) 53.6%
O=C(CCC1CCCCC1)NNC(=O)NC12CC3CC(CC(C3)C1)C2 59.2%
CCOc1ccc(NC(=O)c2ccc(F)c(S(=O)(=O)N3CCN(c4ccccn4)CC3)c2)cc1 64.3%
CCc1c(C)nc2ncnn2c1N1CCC(C(=O)Nc2ccc(C)cc2)CC1 44.3%
C/C(=N\NC(=O)c1cccc(S(=O)(=O)Nc2ccccc2Cl)c1)c1ccc(-n2ccnc2)cc1 56%
O=C(NC12CC3CC(CC(C3)C1)C2)N1CC2Cc3cccc(=O)n3C(C2)C1 (stereo not given) 54.2%
O=C(Nc1cccc2ccccc12)c1ccc(OC(=S)N2CCOCC2)cc1 68.8%
CC(Cc1cccs1)NC(=O)Nc1ccc(Cl)c(Cl)c1 (stereo not given) 65.5%
O=C(Nc1ccc2c(c1)nc1n2CCN(C2CCCCC2)C1)NC1CCCCC1 72.7%
NNC(=O)c1cccc(COc2cccc(Br)c2)c1 37.1%
